Laboratory results reported in PubChem BioAssay (NCI).
The panel holds about 83,000 compounds, 20% with a hit somewhere; the sample as a whole holds those more often.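 Results are percent growth after 48 hours of single-concentration exposure. 100 means growth as in untreated cells, lower positive values show inhibition; negative values down to -100 show cell death.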 A number with no mark means an inactive call. Calls of active or inactive are those of the source. Rule for the calls: active = growth percent below 10; inactive = the rest.

test system: NCI-H460 lung; assay: NCI-60 one-dose screen, 48 h (100 = growth as untreated, 0 = no growth, -100 = all killed); settings: 10 µM unless noted

Q: `CCCCN(CCCC)c1ccc(C(=N)c2ccc(N(CCCC)CCCC)cc2)cc1` was tested. Which growth did it give?
A: -85.9% (active)

Q: With `Clc1ccc(-c2nc3ccccc3s2)cc1Cl` as the molecule, how does the growth read?
A: 96.4%

Q: `Cc1nc2c3c(ncn2n1)Oc1c(c(=O)[nH]c2ccccc12)C3c1ccc(Cl)cc1` (centres undefined) was tested. Which growth did it give?
A: 101%

Q: For `O=C(NNC(=S)Nc1ccccc1)c1cc2ccc1CCc1ccc(cc1)CC2`, which growth is on record?
A: 36.9%

Q: For `O=C(Nc1ccc2c(c1)OCCO2)C(=O)c1c[nH]c2ccccc12`, which growth is on record?
A: 8.62% (active)

Q: `COc1ccc2c(c1)C(c1cc(OC)c3c(c1)OCO3)C1=C(COC1=O)N2` (centres undefined) was tested. Which growth did it give?
A: 6.63% (active)

Q: Which growth does the source give for `Fc1ccc(Nc2nc(NCCNc3ccnc4cc(Cl)ccc34)nc(N3CCOCC3)n2)cc1` here?
A: 34.9%

Q: Which growth does the source give for `S=c1[nH]nc(-c2cc3ccc2CCc2ccc(cc2)CC3)n1-c1ccccc1` here?
A: 99.6%

Q: How did the growth turn out when `CC(C)(C)NCCC(O)c1cc2c(Cl)cc(Cl)cc2c2cc(C(F)(F)F)ccc12` (centres undefined) was run?
A: -73.6% (active)

Q: How did the growth turn out when `COc1ccc2cc(-c3ccc(-c4ccc(C(=N)N)cc4)s3)ccc2c1` was run?
A: 100%

Q: How did the growth turn out when `CCN(CC)CCC(CNc1c2ccc(Cl)cc2nc2ccc(OC)cc12)c1ccccc1` (centres undefined) was run?
A: -39.6% (active)

Q: How did the growth turn out when `Cc1ccc(S(=O)(=O)C2=C3C(=C(c4ccccc4)c4ccccc43)CN(S(=O)(=O)c3ccc(C)cc3)C2)cc1` was run?
A: 63.8%

Q: With `Cc1ccc(S(=O)(=O)NCCNc2nccc(-c3c(-c4cccc(N)c4)nc4sccn34)n2)cc1` as the molecule, how does the growth read?
A: 94.7%

Q: For `CC(C)NCCCNC1=C(Cl)C(=O)c2ccccc2C1=O`, which growth is on record?
A: 87.2%

Q: For `COc1cccc(CC(C)=C(c2ccc(OCCN(C)C)cc2)c2ccc(OCCN(C)C)cc2)c1`, which growth is on record?
A: -64.9% (active)

Q: `S=c1[nH]nc(-c2cc3ccc2CCc2ccc(cc2)CC3)n1C1CC1` was tested. Which growth did it give?
A: 103%

Q: `COc1ccc(Nc2[nH]n3c(=O)cc(-c4ccccc4)nc3c2C(=O)Nc2ccc(C)cc2)c(OC)c1` was tested. Which growth did it give?
A: 111%

Q: With `O=c1[nH]c2ccc(Br)cc2c2c1C(c1ccc(Cl)cc1)c1c(ncn3nc(-c4ccco4)nc13)O2` (centres undefined) as the molecule, how does the growth read?
A: 85.1%

Q: How did the growth turn out when `COc1cc(-c2nn(-c3cccc(NC(=O)Nc4cc(C(F)(F)F)cc(C(F)(F)F)c4)c3)cc2-c2ccncc2)ccc1Cl` was run?
A: -49.7% (active)

Q: For `COc1cc(/C=C/C(=O)N2CCN(C(=O)/C=C/c3cc(OC)c(OC)c(OC)c3)CC2)cc(OC)c1OC`, which growth is on record?
A: 104%

Q: `CCN(CC)CCOC(=O)C(c1ccccc1)(c1ccccc1)C(C)C` was tested. Which growth did it give?
A: 92%

Q: With `C=C[C@@H]1C[C@H](O)Cc2c(C)cc(C)cc2N1` as the molecule, how does the growth read?
A: 102%

Q: `N=C(N)c1ccc(-c2cc(Cl)cc(Cl)c2)cn1` was tested. Which growth did it give?
A: 96.9%

Q: For `CCCCCCCCCCCCNC(=O)[C@H]1CSC(c2ccsc2)N1` (some centres undefined), which growth is on record?
A: -80.1% (active)

Q: How did the growth turn out when `O=C(NCc1cn(Cc2cccc(Oc3ccccc3)c2)nn1)c1cccnc1Nc1ccc(F)cc1` was run?
A: 34.4%

Q: For `CCN1CCN(CC(=O)N2c3cccc4cccc(c34)N(C(=O)CN3CCN(CC)CC3)C2c2cn(-c3ccccc3)nc2-c2cccc([N+](=O)[O-])c2)CC1`, which growth is on record?
A: -37.9% (active)

Q: For `O=S(=O)(NCCCNc1nccc(-n2ccc3cccnc32)n1)c1ccc(Br)cc1`, which growth is on record?
A: 105%

Q: For `COC(=O)C(Sc1ccc(Cl)cc1)C1SC(=S)N(Cc2ccccc2)C1=O` (centres undefined), which growth is on record?
A: 107%

Q: `Cc1ccc2[nH]c(=O)c3c(c2c1)Oc1ncn2nc(-c4ccco4)nc2c1C3c1ccc(Cl)cc1` (centres undefined) was tested. Which growth did it give?
A: 99.9%

Q: `c1ccc(-c2cn(-c3ccccc3)c(-c3ccccc3)n2)cc1` was tested. Which growth did it give?
A: 89.5%

Q: Which growth does the source give for `CCN(CC)CCCC(C)Nc1c2ccc(Cl)cc2nc2cc(OC)c(OC)cc12` (centres undefined) here?
A: -31.6% (active)

Q: Which growth does the source give for `CN(C)c1cccc2c(S(=O)(=O)/N=C(\N)Nc3nc4ccccc4s3)cccc12` here?
A: 30.3%

Q: How did the growth turn out when `O=C(Nc1ccc(Cl)c(Cl)c1)NS(=O)(=O)c1cnccc1Oc1ccc(F)cc1` was run?
A: 44.6%

Q: Which growth does the source give for `Cc1ccc2nc(Cl)cc(=O)n2c1` here?
A: 113%

Q: `Cn1ccc(=O)c(S(N)(=O)=O)c1` was tested. Which growth did it give?
A: 102%

Q: How did the growth turn out when `COc1ccc(-c2c(N)n[nH]c2-c2cc3c(c(OC)c2OC)OCO3)cc1` was run?
A: 105%

Q: `CC(=O)Oc1csc(N(C(C)=O)c2cccc(C(F)(F)F)c2)n1` was tested. Which growth did it give?
A: 102%

Q: How did the growth turn out when `C=C1CCC2C3(C)COC(C)(C)OC3CCC2(C)C1C/C=C1/C(=O)OCC1Oc1ccccc1OC` (centres undefined) was run?
A: 102%

Q: With `COc1ccc(/C=C\c2cc(OC)c(OC)c(OC)c2)cc1OC(=O)c1cccc(Cn2cc(CCOC(=O)c3cccc(Cn4nnc5c4C(=O)c4ccccc4C5=O)c3)nn2)c1` as the molecule, how does the growth read?
A: 5.39% (active)
